KB-V1 MDR tox: qHTS assay for MDR1-selective chemotherapeutics: Primary screen using the drug-selected MDR subline cells KB-V1. KB-V1 MDR cells viability, CellTiter-Glo, 72 h. Potency, µM (titrated, usually from 46.1 µM), usual class: cytotoxic. 3.4% of 400,000 active. AID 1347076, 2019; note: % is set by controls: 0 for no effect and ±100 for the full control effect; nearly all actives have a fitted effect of over 60% in size
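In this primary screen, KB-V1 cells overexpressing P-gp are incubated with library compounds (lowest to highest concentration) for 72 h at 37 degrees C before a luminescent ATP viability read.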
KB-3-1 cytotox: qHTS assay for MDR1-selective chemotherapeutics: Primary screen using the parental adenocarcinoma cell KB-3-1; KB-3-1 viability, CellTiter-Glo ATP luminescence, 72 h; Potency, µM (series often up to 46.1 µM), usual class: cytotoxic; 1.4% of 400,000 active; note: % is set by controls: 0 for no effect and ±100 for the full control effect; nearly all actives have a fitted effect of over 60% in size
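Parental KB-3-1 viability, qHTS format: 72 h compound exposure, 37 °C; CellTiter-Glo; media-only wells and DMSO plates as controls; concentration-effect fits on corrected data.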
SW480 rereplic: A quantitative high throughput screen for small molecules that induce DNA re-replication in SW480 colon adenocarcinoma cells | AID 624297, 2012 | SW480 DNA re-replication, Hoechst DNA content imaging, 48 h | 1.8% of 340,000 active | Potency, µM (top dose mostly 46.1 µM), for inactives: top-dose re-replication activation, most hits filed as activators; note: % of control where 0% means no effect; nearly all actives have a fitted effect of over 55% in size
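DNA re-replication was detected as more nuclei of elevated Hoechst intensity after 48 hr exposure to compound (23 nL pinned per well of 250 cells).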
HT1080-NT tox: qHTS for induction of synthetic lethality in tumor cells producing 2HG: qHTS for the HT-1080-NT fibrosarcoma cell line; Potency, µM (titrated, usually from 46.1 µM), for inactives: top-dose activity, negative = less viability, hits mostly cytotoxic; AID 686970, 2013; 1.6% of 360,000 active; HT-1080-NT fibrosarcoma viability, CellTiter-Glo ATP luminescence, 48 h;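 note: NT is the 2HG producing partner of a matched IDH1 knockdown line; 0% = DMSO-treated cells and -100% = media-only wells without cells; nearly all actives have a fitted effect of over 55% in size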
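Compounds were tested in concentration-response format on HT-1080-NT cells for 48 hours at 37 degrees C. Cell viability came from CellTiter-Glo luminescence; curves were classified by r2, response magnitude and activity.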
MCF10A rereplic: A quantitative high throughput screen for small molecules that induce DNA re-replication in MCF 10a normal breast cells | MCF 10A DNA re-replication, Hoechst nuclear intensity, 48 h | 2.9% of 350,000 active | Potency, µM (titrated, usually from 46.1 µM), without a hit: at the top dose activity, positive = re-replication, actives largely listed as activators; note: % of control where 0% means no effect; nearly all actives have a fitted effect of over 50% in size
HT1080 IDH1KD tx: qHTS for induction of synthetic lethality in tumor cells producing 2HG: qHTS for the HT-1080-IDH1KD cell line. HT-1080 IDH1 knockdown viability, ATP luminescence, 48 h. Potency, µM (top dose mostly 46.1 µM), for inactives: top-dose activity, negative = toxicity, most hits filed as cytotoxic. 2% of 360,000 active. AID 686971, 2013;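 note: 0% = DMSO wells and -100% = cell-free medium wells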
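IDH1KD HT-1080 cells, 750/well, RPMI + 5% FBS; compound pinned after 2 h settling; 48 h, 37 °C; CellTiter-Glo luminescence; % activity normalised to DMSO and no-cell wells; curves fitted, classed by r2 and efficacy.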
* = called active by the depositor; i = inactive; ? = inconclusive; nt = not tested or not shown. Shown are actives, neighbours in structure and some others; about 7.9% of the full set was active somewhere. Calls come from the whole dose curve; as a rule, active = well fitted curve in the direction sought with a large enough effect; inconclusive = small, poorly fitted or top-dose-only effect, or another doubt; inactive = no such curve, though single readings can be large; an effect the other way counts as inactive or inconclusive. Potency is the fitted concentration of half-maximal effect.

SMILES	KB-V1 MDR tox	KB-3-1 cytotox	SW480 rereplic	HT1080-NT tox	MCF10A rereplic	HT1080 IDH1KD tx
Cc1ccc(-n2nc(C)c3nc(CCC(=O)Nc4ccc(F)cc4)c(=O)n(C)c32)cc1	i	i	nt	nt	nt	nt
O=C(CN(C(=O)Cn1nnc(-c2ccc(F)cc2)n1)c1ccc(F)c(Cl)c1)NCC1CCCO1 (stereo not given)	i	i	7%	-1%	-3%	1%
Nc1c(Cl)ncnc1N/N=C/c1ccc2ccccc2n1	i	21µM*	0.26µM*	?	21µM*	?
CCOc1ccc(C(=O)NCC(c2ccc3c(c2)OCO3)N2CCN(c3ccc(F)cc3)CC2)cc1 (stereo not given)	i	i	nt	nt	nt	nt
O=C(NCCCN1CCOCC1)c1cc(-c2ccccc2)nc2ccccc12	i	i	-4%	0%	6%	5%
Cn1ccsc1=NC(=O)c1ccc([N+](=O)[O-])o1	?	?	9.2µM*	-19%	7.3µM*	-21%
CCOc1cc(/C=N/Nc2ncnc(Cl)c2N)ccc1O	?	i	1%	8%	?	17%
COc1ccc(CNC(=O)c2sc3nc4n(c(=O)c3c2C)CCC4)cc1	i	i	nt	nt	nt	nt
CC[C@H](C)C1OC(=O)[C@@H](C)[C@@H](CC)NC(=O)[C@H](C)N(C)C(=O)C(C)(C)C(=O)C(C)NC(=O)[C@H](Cc2ccc(OC)cc2)N(C)C(=O)[C@H](C(C)C)N(C)C(=O)CNC(=O)[C@H](CC(C)C)N(C)C(=O)CNC1=O (stereo not given in full)	i	0.21µM*	nt	0.26µM*	nt	0.18µM*
O=S(=O)(N(Cc1ccccc1)[C@H](CO)Cc1ccccc1)N(Cc1ccccc1)[C@H](CO)Cc1ccccc1	i	i	-1%	-5%	23µM*	-4%
CN1OC[C@@H]2CN(Cc3ccc4c(c3)OCO4)[C@H](c3ccc(N4CCCCC4)cc3)C[C@@H]21	i	i	nt	-8%	nt	1%
CCCn1nc(C(=O)Nc2ccc3c(c2)OCO3)c2ccccc2c1=O	?	i	8%	-6%	-1%	-16%
Nc1nonc1-c1nc2ccccc2n1CC(=O)N/N=C\c1ccc(-c2ccc(Cl)cc2)o1	?	?	?	1%	8.9µM*	2%
COc1ccc(Nc2nc3ccc(C)cc3nc2-n2nc(C)cc2C)cc1Cl	i	i	nt	nt	nt	nt
CN(C)S(=O)(=O)c1ccc(-c2cn3ccccc3n2)cc1	16µM*	i	-2%	?	4%	?
CC(C)n1cc(CN2CCC(C(=O)Nc3cccc(-c4cccc(Cl)c4)c3)CC2)cn1	?	?	3.3µM*	18µM*	18µM*	?
CCN(CC)Cc1c(O)c(Cl)cc2c(C)cc(=O)oc12	i	i	1%	2%	?	2%
CCC(=O)N1CCCC(C(=O)NCc2ccc(C(C)C)cc2)CC1 (stereo not given)	i	i	nt	0%	nt	0%
CC(=O)N1CCCc2cc(S(=O)(=O)N3CCN(c4ccccc4F)CC3)ccc21	i	?	nt	nt	nt	nt
COCc1ccc(-c2c(-c3ccc(OC)cc3)oc(=O)c3cc(OC)c(OC)cc23)cc1	i	i	16%	-10%	2.6µM*	-15%
CC(C)CC(N)c1csc(Nc2ccc(C(=O)N(C)Cc3ccccc3)cn2)n1 (stereo not given)	i	?	nt	4.6µM*	nt	5.8µM*
O=C(c1cccc(S(=O)(=O)Nc2ccccc2Cl)c1)N1CCC1	i	i	-2%	1%	0%	0%
C=CCN1C(=O)/C(=C2/Sc3ccc(OC)cc3N2C)SC1=Nc1ccccc1	i	i	7.3µM*	2%	?	-2%
O=C(C[n+]1ccncc1)c1cccc([N+](=O)[O-])c1	i	i	nt	nt	nt	nt
COc1ccccc1CCNC(=O)C(=O)NCC(c1ccco1)S(=O)(=O)c1ccc(C)cc1 (stereo not given)	i	i	nt	nt	nt	nt
SMILES	KB-V1 MDR tox	KB-3-1 cytotox	SW480 rereplic	HT1080-NT tox	MCF10A rereplic	HT1080 IDH1KD tx
CCCC(=O)N(CCc1ccc(OC)cc1)Cc1nc2ccccc2c(=O)[nH]1	15µM*	i	-2%	?	5%	?
COc1ccc(N(C(=O)CCl)C(C(=O)NCCc2ccccc2)c2cccs2)cc1 (stereo not given)	18µM*	7.3µM*	3.3µM*	2.1µM*	?	1.6µM*
O=C(NCc1nnnn1-c1ccc(F)cc1)c1ccc2c(c1)OCO2	i	i	nt	-4%	nt	-3%
COc1ccc(OC)c(CNC(=O)c2ccc3nc(C(C)C)oc3c2)c1	i	i	nt	nt	nt	nt
CCOC(=O)C1CCN(S(=O)(=O)Cc2ccccc2)C1=O (stereo not given)	i	i	-4%	-3%	-1%	-1%
CCOc1ccc2nc(S(=O)(=O)NC(=O)C3(C)CCN3C(=O)CCc3cccs3)sc2c1 (stereo not given)	i	i	nt	12%	nt	?
COc1cccc(S(=O)(=O)Nc2ccc3c(c2)[C@@H]2C[C@@H](CC(=O)NCc4ccc(Cl)cc4)O[C@@H](CO)[C@@H]2O3)c1	i	?	nt	8.2µM*	nt	6.5µM*
COc1ccc2ccc3cccc[n+]3c2c1	i	13µM*	?	-12%	?	-18%
CC(=O)c1cc2ccc(O)cc2oc1=O	i	i	18µM*	2%	21µM*	8%
CCC(=O)N1CCc2cc(S(=O)(=O)N(C)c3cccc(C)c3)ccc21	i	i	nt	nt	nt	nt
O=C(N/N=C/c1cccnc1)c1ccc([N+](=O)[O-])cc1	i	i	-1%	9%	-28%	15%
Cc1ccc(S(=O)(=O)N2CCOCC2)cc1C(=O)Nc1ccccc1C(=O)O	i	i	nt	nt	nt	nt
O=C(NCC(c1ccco1)N1CCN(c2ccc(F)cc2)CC1)C1CCCCC1 (stereo not given)	?	i	-7%	0%	2%	-9%
OCCNc1nc(-c2ccccc2)c2cc(Cl)ccc2n1	?	i	?	?	21µM*	?
COc1cccc(-c2cc(C(=O)N3CCN(c4ncccn4)CC3)c3ccccc3n2)c1	?	i	-31%	-25%	15µM*	-22%
CCS(=O)(=O)c1ccc(OC)c(N=Nc2ccc(O)c3ncccc23)c1	?	?	?	?	-10%	8.2µM*

Screens from PubChem BioAssay.
